Test results taken from the supplement of paper PMC3334620.
The full ranking holds about 33,000 sequences; the median of “E-score (-0.5 to 0.5)” is about -0.04, and the highest 2% start at about 0.36. Only a selection was taken, and the highest values are over-represented in it overall.

biological target: T1, Hmlalpha2 (UniProt P0CY09); experiment: PBM E-score (8-mer binding enrichment) (E-score (-0.5 to 0.5)); higher = stronger / more preferred TF binding; settings: protein concentration: 200 nM; construct: GST-full length
T1 sequence: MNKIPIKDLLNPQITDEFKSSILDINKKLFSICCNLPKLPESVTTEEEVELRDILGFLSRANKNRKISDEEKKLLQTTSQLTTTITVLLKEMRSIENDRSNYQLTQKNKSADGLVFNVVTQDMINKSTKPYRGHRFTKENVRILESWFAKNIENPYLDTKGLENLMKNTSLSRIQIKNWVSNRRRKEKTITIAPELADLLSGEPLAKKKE
Protocol: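 Universal 'all 10-mer' protein binding microarrays (Agilent AMADID 015681) probed with GST-tagged S. cerevisiae TFs (full-length or DBD) made by in vitro transcription/translation (PURExpress), about 100-200 nM. Bound TF was detected with fluorescent anti-GST. Each ungapped 8-mer (which stands for itself and its reverse complement) is scored by the PBM enrichment score (E-score), a modified Wilcoxon-Mann-Whitney statistic from -0.5 to +0.5, computed with the Universal PBM Analysis Suite. Scale: above 0.35 generally sequence-specific binding.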

Sequence | PBM E-score
TATCAAAA | 0.173
CACATACA | 0.33
AGTATGTA | 0.394
CCATGTAG | 0.416
CCGGACGA | -0.0406
GAGCTACC | -0.059
ACTTTGAC | 0.231
CAACACGA | 0.419
TACATGTA | 0.479
GATACATA | 0.32
ACGTAACG | 0.161
ACCATGCT | 0.0386
CCTGGGCG | -0.173
CCCCTGTC | -0.152
ACACACCA | 0.369
AGAGAGCA | -0.234
ACGTAACA | 0.385
CACACGGA | 0.0896
AAAGATTC | 0.196
TAACTCGA | 0.277
AGTAACAA | 0.288
AACCCGAT | 0.0593
AGGTATTC | 0.139
TGAAGGAA | -0.0399
CCACACAA | -0.0216

Sequence | PBM E-score
CATACCGG | -0.154
CCATGTCC | -0.00972
ATTGTTGG | 0.151
CGTTATAA | 0.222
CCCAATGC | -0.198
ACACGGGG | 0.3
GGAATACC | -0.0768
ACCGCGAT | -0.0546
GCACAACA | 0.187
ACACGCAT | 0.388
GCGTGTAC | 0.427
TCAACAGA | 0.149
AGATATAA | 0.127
CGCGTATA | 0.372
TCTTAACA | 0.404
AGATGTTA | 0.201
ATTTTACG | 0.31
AGTATGTC | 0.201
CTCTGCAA | -0.0611
ATAACAAG | 0.352
AAGTTATG | 0.256
GTACTACA | 0.369
ATGAGCAC | -0.067
TCTTACAA | 0.229
GCCATGGA | -0.178

Sequence | PBM E-score
CATGTATA | 0.466
AGCGTGTC | 0.317
AGATGTAG | 0.094
AAAACATA | 0.39
TTCTACAA | 0.314
GATCAACA | 0.341
CGATTAAC | 0.149
CGAAACCC | -0.121
ATACACCA | 0.215
GAAGCTCC | -0.218
GCGAAACC | 0.104
CATTACAA | 0.411
AATCGTGT | 0.406
CGAAGAAG | -0.0393
ATACACTA | 0.149
CTGGGGGA | -0.422
AACACGTA | 0.41
CGCATGTC | 0.274
ACTAAACA | 0.196
AAATTGCC | -0.0531
ATGAGTCG | -0.0768
ACCAAATA | 0.191
TACATGCA | 0.438
ACACACGC | 0.288
GCGTGTAA | 0.486

Sequence | PBM E-score
ACGCCGAG | -0.0454
AGTATTAA | 0.249
GTGTTAAA | 0.462
GACATGAA | 0.204
ATATACAG | 0.131
CAAACATA | 0.118
CTTACATC | 0.283
CTATGTAA | 0.485
CATGAGTC | 0.175
GTACAACA | 0.395
AATAATAA | 0.311
AACTACGT | 0.186
AATTTACC | 0.12
CCACGCAC | -0.0131
AAGCACGC | 0.0885
AGACTGGA | -0.0528
CGCCTGGC | -0.0832
AGTTTTAA | 0.169
AAATACTT | 0.208
CGTGTACA | 0.467
CCGCTCCC | -0.362
CCTTAGAG | -0.462
CTTGAGGA | -0.227
AGTGTTGA | 0.238
ATATGTGA | 0.234

Sequence | PBM E-score
CGAGTGGA | -0.137
ACTCTATC | -0.0301
AAGCGTGT | 0.371
ATCACGGA | -0.189
ACGTGTGA | 0.229
AACACTTC | 0.138
CATGCGCC | -0.0099
ATGTTATG | 0.425
GGTATGTA | 0.4
ACTTTACC | 0.151
GAGGGAAC | -0.165
CATACATG | 0.382
TACATGAA | 0.45
CTCGTGGA | -0.107
GTAATAAA | 0.35
ACAACACA | 0.405
CGTAACGC | 0.193
ATCATAAG | -0.00054
GGGTATCA | -0.118
GCTTTAAA | 0.095
ACTTAACG | 0.14
CGTGTGTC | 0.2
AGACATAT | 0.0652
AACATGAA | 0.397
AGTCTCTC | -0.306

Sequence | PBM E-score
CTGGGAGA | -0.262
TGAATAAA | 0.245
ATACGTAG | 0.257
GGCGTTAA | 0.216
TCCCTGAA | -0.0392
GCGTAAAC | 0.404
AGTAAAAA | 0.196
GTACGTAA | 0.34
ATAACCAC | -0.0123
CTATAATA | -0.00916
ACGTATTA | 0.345
AATGCTCG | 0.0169
ACGTGTAG | 0.429
AACGTAAT | 0.379
CTTCATTC | -0.149
AATGCCCA | 0.0243
ACACACAA | 0.313
ACCGAGGC | -0.359
AACATGCT | 0.396
ATTTTACA | 0.41
CTGCCTGC | -0.252
CTGTTAAA | 0.258
AACATATA | 0.286
GCCATGTA | 0.457
GCGCATGA | -0.252

Sequence | PBM E-score
AACATGGT | 0.384
CACGGTGA | 0.155
ATAACAGG | 0.194
ATACAGAA | 0.199
AGCATCCC | -0.348
AGTAGAAA | 0.124
GTTCTACA | 0.29
AACAGCTA | 0.115
AATTACAC | 0.467
ATTTGCTG | 0.024
TATTAAAA | 0.24
TGAAAGAA | 0.129
AAAATTGG | -0.167
ATGCCCTG | -0.0289
GGGTGTAC | -0.0223
CCTATGAA | -0.065
AAATGTTA | 0.33
CTTTCTTC | -0.09
CTGTTTTA | 0.0458
GACATACA | 0.315
GCGATGAA | 0.0458
ATGGTGAA | -0.0612
